Results filed as inconclusive are left out. A call without a number means that no potency is given here. Calls of active or inactive are those of the source. The call rests on the fitted dose curve; in most records, active means well fitted cell-killing curve with a large enough effect; inconclusive means small, poorly fitted or top-dose-only effect, or effect the other way; inactive means no such curve, though single readings can be large or run the other way.
Tested on: SW626
Assay: Confirmatory qHTS for gynecologic anti-cancer compounds from libraries of approved drugs and bioactive compounds; further: nearly all actives have a fitted effect of over 55% in size
Conditions: gynecologic cancer cell panel viability, ATPlite luminescence, 48 h; series mostly up to 57.6 µM
In short: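 Viability is measured as ATP-dependent luciferase light using ATPlite, read 15 min after reagent addition at room temperature. Compounds, in DMSO, span 57.5 uM down to 0.977 nM over 11 threefold steps for 48 h.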
Potency means the concentration at half of the fitted maximal effect.

SMILES	Potency
CS(=O)(=O)c1ccc(C(=O)Nc2ccc(Cl)c(-c3ccccn3)c2)c(Cl)c1	inactive
CN(Cc1cnc2nc(N)nc(N)c2n1)c1ccc(C(=O)N[C@@H](CCC(=O)O)C(=O)O)cc1	inactive
NC(=O)c1ccc2nc(-c3ccc(Oc4ccc(Cl)cc4)cc3)[nH]c2c1	inactive
Cc1cnc(Nc2ccc(CN3CCOCC3)cc2)nc1Nc1cccc(S(=O)(=O)NC(C)(C)C)c1	15.3 µM (active)
CCCCN(CCCC)CC(O)c1cc(Cl)cc2c1-c1ccc(Cl)cc1/C2=C/c1ccc(Cl)cc1 (configuration not stated)	inactive
NC(=O)Nc1cc(-c2cccc(F)c2)sc1C(=O)NC1CCCNC1 (configuration not stated)	0.306 µM (active)
CCC1C(=O)N(C)c2cnc(Nc3ccc(C(=O)NC4CCN(C)CC4)cc3OC)nc2N1C1CCCC1 (configuration not stated)	2.43 µM (active)
CC(C)n1nc(-c2cc3cc(O)ccc3[nH]2)c2c(N)ncnc21	7.69 µM (active)
CNc1nc(Nc2ccc(C(=O)N3CCOCC3)cc2OC)ncc1Cl	inactive
Cc1nc(NC(=O)N2CCCC2C(N)=O)sc1-c1csc(C(C)(C)C)n1 (configuration not stated)	inactive
CC(C)[C@@H](CS(=O)(=O)C(C)C)N1C(=O)[C@@](C)(CC(=O)O)C[C@H](c2cccc(Cl)c2)[C@H]1c1ccc(Cl)cc1	inactive
Cc1nc(N)nc(N)c1-c1ccc(Cl)c(Cl)c1	3.85 µM (active)
CN(C)CC/C=C1\c2ccccc2COc2ccccc21	inactive
COc1c(C)c2c(c(O)c1C/C=C(\C)CCC(=O)O)C(=O)OC2	inactive
O=C(CCCCCCNC(=O)c1cnc(N(c2ccccc2)c2ccccc2)nc1)NO	7.69 µM (active)
CC[C@H](CC#N)OC(=O)N[C@@H](C)c1cccc(NC(=O)Nc2ccc(-c3cnco3)c(OC)c2)c1	inactive
S=c1nc[nH]c2nc[nH]c12	6.85 µM (active)

Source: PubChem BioAssay AID1345085 (National Center for Advancing Translational Sciences (NCATS), 2018)
